The full list was thinned out, with hits kept by preference.
ERG-DNA inh: inhibitors of human ERG Ets domain-DNA interaction. P11308. fluorescence polarization, His-ERG Ets domain / labelled DNA. Potency, µM (titrated, usually from 76.9 µM), without a hit: at the highest dose FP activity, negative = inhibition, most hits filed as inhibitors. 370,000 compounds, 0.028% hits. AID 624246; active = well fitted inhibition curve with a large enough effect in the polarisation, with a control signal flat; inconclusive = small, poorly fitted or top-dose-only effect, or effect the other way, or a change in a side signal; inactive = no such curve, though single readings can be large or run the other way; the % refers to the polarisation;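 note: polarization taken with two DNA probes labelled with fluorescein and Texas red; potency is the fitted concentration of half-maximal effect; % of control where 0% means no effect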
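His-tagged ERG Ets domain (1 uM in the protein solution; 300mM KCl, 50mM Tris-HCl, 1mM EDTA, 1mM DTT, pH 7.5) received compound, then a probe mix of 5 nM fluorescein-DNA and 100nM Texas-615-DNA. Fluorescence polarization was read for both dyes.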
RORgamma inh: inhibitors of mouse ROR gamma transcriptional activity | 310,000 compounds, 5.4% hits | Potency, µM (titrated, usually from 53.6 µM), for inactives: at the top dose activity change, negative = inhibition, actives largely listed as inhibitors | Drosophila S2 Gal4-RORgamma UAS-luciferase reporter, 20 h | AID 2551 | P51450; note: potency is the fitted concentration of half-maximal effect; % is set by controls: 0 for no effect and ±100 for the full control effect; nearly all actives have a fitted effect of over 60% in size
Target sequence (P51450 whole entry, looked up, the tested form may be a part): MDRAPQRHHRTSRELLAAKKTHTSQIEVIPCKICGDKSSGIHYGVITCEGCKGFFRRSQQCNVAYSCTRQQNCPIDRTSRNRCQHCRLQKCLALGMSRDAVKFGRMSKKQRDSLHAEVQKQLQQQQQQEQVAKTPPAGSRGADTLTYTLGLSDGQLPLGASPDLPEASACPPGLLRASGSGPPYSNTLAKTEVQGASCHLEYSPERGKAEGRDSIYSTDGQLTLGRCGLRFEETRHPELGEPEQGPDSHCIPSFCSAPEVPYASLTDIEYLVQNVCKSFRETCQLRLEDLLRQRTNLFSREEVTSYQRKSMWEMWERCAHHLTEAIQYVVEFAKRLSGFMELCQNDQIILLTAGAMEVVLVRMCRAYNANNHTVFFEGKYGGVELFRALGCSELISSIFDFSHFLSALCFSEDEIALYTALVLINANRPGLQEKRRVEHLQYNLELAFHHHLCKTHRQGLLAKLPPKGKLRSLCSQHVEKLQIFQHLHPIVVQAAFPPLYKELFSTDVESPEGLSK
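Drosophila S2 cells stably expressing Gal4-DBD/mouse RORγ fusion under metallothionein promoter plus UAS-luciferase; compound 1 h, then 700 uM CuSO4 induction for 20 h at ambient temperature; inhibition read as reduced luminescence.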
Giardia kill: kills Giardia lamblia; Giardia lamblia trophozoite viability; activity change, % at 7.66 µM, hits read low; 340,000 compounds, 0.15% hits; AID 540267; in the data active = activity change below about -80%; inconclusive = between about -30% and that limit;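 note: parasites exposed to compound for two days anaerobically before the ATP read; % is set by controls: 0 for no effect and ±100 for the full control effect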
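Killing of trophozoites was scored by loss of ATP luminescence after a 48 hrs anaerobic exposure to compounds at 37 deg C, using 100 cells per well.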
a7 integrin act: activators of alpha7 integrin expression for muscular dystrophy; alpha7betagal myoblasts, beta-gal FDG fluorescence, 48 h; Potency, µM (series often up to 38.3 µM), for inactives: top-dose activation, usual class: activators; 350,000 compounds, 0.064% hits;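 note: potency is the fitted concentration of half-maximal effect; 100% = response of the positive control SU9516; nearly all actives have a fitted effect of over 60% in size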
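Alpha7betagal+/- myoblasts (passage 13) were plated 16-24 hr, then exposed to compounds (1:260 dilution of DMSO stock) for 48 hours at 37C. After MPER lysis, β-galactosidase reporter activity was read as FDG fluorescence (ex 480/em 540) after 30 minutes.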
VP16 counter: Gal4-VP16 reporter inhibition counter-screen; Potency, µM (series often up to 53.6 µM), without a hit: at the top dose activity, negative = inhibition, actives largely listed as inhibitors; 310,000 compounds, 3.5% hits; Drosophila S2 Gal4-VP16 UAS-luciferase, luminescence, 20 h; AID 2546;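 note: Gal4-VP16 expression switched on by copper sulfate through the metallothionein promoter; potency is the fitted concentration of half-maximal effect; % is set by controls: 0 for no effect and ±100 for the full control effect; nearly all actives have a fitted effect of over 50% in size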
An asterisk follows results filed as active; [ ] = dose if it differs, or a comment. Unless noted, calls come from the whole dose curve; as a rule, active = well fitted curve in the direction sought with a large enough effect; inconclusive = small, poorly fitted or top-dose-only effect, or another doubt; inactive = no such curve, though single readings can be large; an effect the other way counts as inactive or inconclusive.

Screening S=c1[nH]nc(COc2ccccc2)n1/N=C/c1cccc(Cl)c1Cl returned ERG-DNA inh -6%, RORgamma inh inconclusive, Giardia kill -15, a7 integrin act 17% and VP16 counter inconclusive.
`O=C1/C(=C/N(C(=O)c2ccco2)c2ccc(Cl)cc2)Sc2ccccc21` gave RORgamma inh inconclusive, Giardia kill -1, a7 integrin act 6% and VP16 counter inconclusive.
COc1ccc(C(=O)N/C(=C\c2cn(C)c3ccccc23)C(=O)N2CCOCC2)cc1 was read as ERG-DNA inh 4%, RORgamma inh -9%, Giardia kill -2, a7 integrin act -38% and VP16 counter -4%.
C=CCn1c(=O)c2ccccc2n2c(SCC(=O)NCC)nnc12 was read as ERG-DNA inh 5%, RORgamma inh 2%, Giardia kill 29, a7 integrin act 34% and VP16 counter 3%.
COCCOCCn1c(/C=C/c2ccccc2)nc2ccccc21 was read as ERG-DNA inh -7%, RORgamma inh 11µM*, Giardia kill -7, a7 integrin act -21% and VP16 counter inconclusive.
For O=C(CS(=O)Cc1ccco1)NCC=CCOc1cc(CN2CCCCC2)ccn1 (centres undefined) the results were RORgamma inh 27% and VP16 counter -6%.
`O=C1C2C3c4ccccc4C(c4ccccc43)C2C(=O)N1c1nc(-c2ccccc2)cs1` (centres undefined) gave ERG-DNA inh 8%, RORgamma inh -8%, Giardia kill -2, a7 integrin act 2% and VP16 counter 0%.
For Cc1cccn2c(=O)nc(SCC(=O)N3CCN(c4ccccc4)CC3)nc12 the results were ERG-DNA inh 4%, Giardia kill 5 and a7 integrin act 25%.
Screening Cc1n[nH]c(=S)n1/N=C/c1c(O)ccc2ccccc12 returned ERG-DNA inh -6%, RORgamma inh inconclusive, Giardia kill 5, a7 integrin act 8% and VP16 counter inconclusive.
Screening Cc1onc(-c2ccccc2Cl)c1C(=O)Nc1nnc(-c2ccc(Cl)cc2Cl)s1 returned ERG-DNA inh -9%, RORgamma inh 14µM*, Giardia kill inconclusive, a7 integrin act -26% and VP16 counter inconclusive.
Cc1ccc(Sc2cc(C)nc(-c3ccccn3)n2)cc1 was read as ERG-DNA inh -1%, RORgamma inh 0.35µM*, Giardia kill -9, a7 integrin act -57% and VP16 counter 3.2µM*.
`c1ccc(-c2n[nH]c(-c3ccccn3)n2)cc1` gave ERG-DNA inh 3%, RORgamma inh 1.1µM*, Giardia kill 5, a7 integrin act 0% and VP16 counter 1.1µM*.
Cc1cccc(C(=O)Nc2ccccc2OCc2cc(=O)n3c(C)csc3n2)c1 was read as ERG-DNA inh -6%.
For CCOc1cc(NC(=S)NCC(C)C)c(OCC)cc1NC(=O)c1ccco1 the results were ERG-DNA inh inconclusive, RORgamma inh 5µM*, Giardia kill 14, a7 integrin act -11% and VP16 counter 7.9µM*.
For Cc1cccc(NC(=S)N/N=C/c2ccc3c(c2)OCO3)c1 the results were ERG-DNA inh -7%, RORgamma inh -5%, Giardia kill -1, a7 integrin act 22% and VP16 counter -15%.
Screening C[Si](C)(C)C#Cc1ccccc1NC(=S)Nc1ccccc1 returned RORgamma inh 14µM* and VP16 counter inconclusive.
For Cc1ccc(C(=O)NCc2ccncc2)cc1S(=O)(=O)N1CCCCC1 the results were ERG-DNA inh -9%, RORgamma inh 22%, Giardia kill 4, a7 integrin act -20% and VP16 counter -1%.
`CN(C)c1ccc(NC(=S)NCC2CCCO2)cc1` (centres undefined) gave ERG-DNA inh 6%, RORgamma inh inconclusive, Giardia kill -1, a7 integrin act -20% and VP16 counter -14%.
Screening CC(=O)N1CCc2cc(S(=O)(=O)Nc3cccc(C(F)(F)F)c3)ccc21 returned ERG-DNA inh 5%, RORgamma inh inconclusive, Giardia kill 3, a7 integrin act -38% and VP16 counter 5µM*.
Cc1c(O)ccc(/C=N/Nc2nc(-c3cccnc3)nc3ccccc23)c1O was read as ERG-DNA inh -3%, RORgamma inh 4.5µM*, Giardia kill -15, a7 integrin act inconclusive and VP16 counter 18µM*.
Screening COc1ccc(NC(=O)/C(Cl)=C(/Cl)S(=O)(=O)Cc2ccccc2)cn1 returned ERG-DNA inh -7%, RORgamma inh inconclusive, Giardia kill 2, a7 integrin act -2% and VP16 counter 3.2µM*.
CC(O)CCCCCCC/C=C/C=C/C(N)=O (centres undefined) was read as RORgamma inh 0%[10 µM] and VP16 counter -5%[10 µM].
For COc1ccc(-c2nc3ccccc3o2)cc1NC(=O)CSc1ccc(Cl)cc1 the results were ERG-DNA inh -4%, RORgamma inh 1.4µM*, Giardia kill -15, a7 integrin act -15% and VP16 counter -26%.
`CC1(C)CC(=O)C2=C(C1)Nc1ccccc1NC2` gave ERG-DNA inh 8%, RORgamma inh 13µM*, Giardia kill 38, a7 integrin act 32% and VP16 counter 6%.
CO[C@H]1COC(=O)C/C=C\[C@H](C)[C@@H](OC)COC(=O)[C@@H](C)NC(=O)C/C=C\[C@@H]1C was read as RORgamma inh 12%[10 µM] and VP16 counter -1%[10 µM].
Screening O=C(Nc1nc2ccccc2[nH]1)c1cc(F)cc(F)c1 returned ERG-DNA inh 4%, RORgamma inh -24%, Giardia kill -12, a7 integrin act 38% and VP16 counter inconclusive.
C=CCOc1ccc(/C=N/NC(=O)c2c(C)nc3ccc(Cl)cn23)cc1 was read as ERG-DNA inh 7%, RORgamma inh 2.2µM*, Giardia kill -7, a7 integrin act 34% and VP16 counter 10µM*.
For O=C(O)CCCn1cc(NC(=O)c2sc3ccccc3c2Cl)cn1 the results were ERG-DNA inh 16%, RORgamma inh 14µM*, Giardia kill 13, a7 integrin act -2% and VP16 counter 5µM*.
`CN(C)c1ccc(Nc2ncnc3c2c(-c2ccccc2)cn3-c2cccc(Cl)c2)cc1` gave ERG-DNA inh 10%.
Cc1csc(NC(=O)c2ccc(N3CCCC3=O)cc2)n1 was read as ERG-DNA inh -7%, RORgamma inh 2.5µM*, Giardia kill inconclusive, a7 integrin act inconclusive and VP16 counter inconclusive.
CC(C)C(=O)Nc1ccc(N2CCN(C(=O)c3cccs3)CC2)cc1 was read as ERG-DNA inh 5%, RORgamma inh 7%, Giardia kill -5, a7 integrin act -2% and VP16 counter -2%.
`CCCNC(=O)c1ccc(Cl)cc1Cl` gave ERG-DNA inh -11%, RORgamma inh 25%, Giardia kill -6, a7 integrin act 38% and VP16 counter 4%.

High-throughput results deposited in PubChem BioAssay by National Center for Advancing Translational Sciences (NCATS).
